This is a sample that favours compounds with a hit; in the whole collection about 1.5% have one here.
sPLA2-III inh – Inhibits HGIII-sPLA2 liposome hydrolysis, primary screen. AID 743126. Q9NZ20. 0.56% of 370,000 active. inhibition, % at 12.2 µM. QFRET BODIPY PC-A2 liposome hydrolysis, fluorescence;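 active = inhibition above mean plus 3 SD of compounds lying within the high and low control bounds, cut at about 19% in these data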
PLCg1 inh – PLC-gamma1 (human) inhibition, primary screen. purified PLC-gamma1, fluorogenic substrate, fluorescence. inhibition, % at 12.2 µM. 0.84% of 370,000 active. AID 720700
PLC-beta3 inh – inhibitors of human phospholipase C beta3. Q01970. AID 720704. inhibition, % at 12.2 µM. Purified PLC-beta3, fluorogenic substrate, fluorescence. 0.18% of 370,000 active; in the data active = inhibition above about 11%
Target sequence (Q01970 whole entry, looked up): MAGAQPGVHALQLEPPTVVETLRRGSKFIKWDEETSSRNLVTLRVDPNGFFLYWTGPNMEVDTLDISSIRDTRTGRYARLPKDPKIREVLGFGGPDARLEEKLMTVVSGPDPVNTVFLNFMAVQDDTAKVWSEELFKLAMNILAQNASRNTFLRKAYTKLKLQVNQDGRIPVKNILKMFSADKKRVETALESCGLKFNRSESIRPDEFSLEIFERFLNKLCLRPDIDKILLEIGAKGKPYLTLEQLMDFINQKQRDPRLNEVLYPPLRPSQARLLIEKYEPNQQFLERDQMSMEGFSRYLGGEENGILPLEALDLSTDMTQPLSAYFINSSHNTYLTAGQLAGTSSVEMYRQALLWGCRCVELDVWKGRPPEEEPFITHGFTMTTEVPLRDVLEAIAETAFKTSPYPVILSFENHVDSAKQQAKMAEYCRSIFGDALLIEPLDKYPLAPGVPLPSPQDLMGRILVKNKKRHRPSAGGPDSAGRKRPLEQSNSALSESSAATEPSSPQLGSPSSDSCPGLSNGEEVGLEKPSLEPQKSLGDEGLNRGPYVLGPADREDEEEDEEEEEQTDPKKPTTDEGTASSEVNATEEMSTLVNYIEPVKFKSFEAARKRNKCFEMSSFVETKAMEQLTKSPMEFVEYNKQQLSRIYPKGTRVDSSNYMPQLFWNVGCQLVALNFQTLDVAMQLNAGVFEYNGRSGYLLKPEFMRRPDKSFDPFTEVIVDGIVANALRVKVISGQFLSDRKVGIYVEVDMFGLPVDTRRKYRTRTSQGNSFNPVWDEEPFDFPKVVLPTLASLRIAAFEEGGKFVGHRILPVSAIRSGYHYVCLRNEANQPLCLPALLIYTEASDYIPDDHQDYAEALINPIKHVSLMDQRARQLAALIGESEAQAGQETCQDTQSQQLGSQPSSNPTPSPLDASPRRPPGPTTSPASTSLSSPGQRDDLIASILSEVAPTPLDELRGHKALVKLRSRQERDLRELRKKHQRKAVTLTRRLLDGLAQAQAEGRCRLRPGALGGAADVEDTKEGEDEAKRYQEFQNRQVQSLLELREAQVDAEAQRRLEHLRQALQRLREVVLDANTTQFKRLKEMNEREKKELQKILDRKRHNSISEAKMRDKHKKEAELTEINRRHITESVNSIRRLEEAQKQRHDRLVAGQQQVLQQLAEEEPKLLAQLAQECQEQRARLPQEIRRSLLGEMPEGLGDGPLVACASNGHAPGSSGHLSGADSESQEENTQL
DAGLB inh – blocks human DAGLB lipase activity; Q8NCG7; HEK293T DAGLB membrane lysate, EnzChek fluorogenic substrate; inhibition, % at 5.17 µM; 0.059% of 340,000 active; AID 504411; in the data active = inhibition above about 34%
PLCg1 ctr – inhibits human PLC-gamma1 in PLC-beta3 counter-screen | purified PLC-gamma1, fluorogenic substrate, fluorescence | AID 743258 | 3.1% of 3,300 active | inhibition, % at 12.3 µM | shares compounds with PLCg1 inh
PLCb3 confirm – human PLC-beta3 inhibition, confirmation | shares compounds with PLCg1 inh | purified PLC-beta3, fluorogenic substrate fluorescence | inhibition, % at 12.3 µM | 1% of 3,300 active | AID 743261; in the data active = inhibition above about 11%
Large screens that a line does not name were inactive (follow-up assays come after a bar, where shown). Rule as the data show it, unless noted: active = inhibition above about 9.5%; inactive = the rest.

O=C(NC(=S)Nc1ccccc1[N+](=O)[O-])c1ccco1	none
CC1CCC(C(C)C)C(OCC(O)C[N+]2(C)CCCCC2)C1 (stereo not drawn)	PLCg1 inh 11 | PLCg1 ctr inactive | PLCb3 confirm inactive
O=C(NCc1cccs1)c1cc2c(s1)CCCC2	PLCg1 inh 11 | PLCg1 ctr inactive | PLCb3 confirm inactive
O=[N+]([O-])c1cc(C(F)(F)F)ccc1NCCCCNS(=O)(=O)c1ccc(Cl)cc1	PLC-beta3 inh 11 | PLCg1 ctr inactive | PLCb3 confirm inactive
Cc1nn(-c2ccccc2)c(C)c1NC(=O)Cc1cccs1	none
COc1ccc(S(=O)(=O)Nc2c(F)cccc2F)cc1	PLCg1 inh 13.5 | PLCg1 ctr inactive | PLCb3 confirm inactive
CC(C(=O)c1ccc(-c2ccccc2)cc1)[n+]1cccc(NC(=O)c2ccccc2)c1 (stereo not drawn)	PLCg1 inh 9.7 | PLCg1 ctr inactive | PLCb3 confirm inactive
Nc1[nH][nH]c(=O)c1N=Nc1cccc(Cl)c1	PLCg1 inh 11, PLC-beta3 inh 11 | PLCg1 ctr inactive | PLCb3 confirm inactive
O=C(NC(=S)NCCN1CCOCC1)c1ccccc1Cl	none
CCn1c(SCC(N)=O)nnc1-c1ccc(OC)c(OC)c1	PLCg1 inh 12.8 | PLCg1 ctr inactive | PLCb3 confirm inactive
CC(C)CNC(=O)C1CCN(Cc2ccc(OCc3ccccc3)cc2)CC1	PLCg1 inh 12 | PLCg1 ctr inactive | PLCb3 confirm inactive
COc1ccc(NC(=O)c2cccc3ccccc23)cc1OC	none
Cc1[nH]n(-c2ccccc2)c(=O)c1C(c1ccc(C(=O)O)cc1)c1c(C)[nH]n(-c2ccccc2)c1=O	PLCg1 inh 26 | PLCg1 ctr inactive | PLCb3 confirm inactive
CCCNC(=O)N1[C@@H](CO)[C@H](c2ccc(C3=CCCC3)cc2)[C@@H]1CN(CC)S(=O)(=O)c1ccccc1[N+](=O)[O-]	none (no result: DAGLB inh)
O=C(O)CCCN1C(=O)C2C3CCC(C3)C2C1=O (stereo not drawn)	PLCg1 inh 11.6 | PLCg1 ctr inactive | PLCb3 confirm inactive
Cc1nnc(SCCC#N)n(CCC#N)c1=O	none
COc1ccc(C2=NN(C(=O)CSC3=NN4CCCC(=O)N=C4S3)C(c3cccc(OC)c3OC)C2)cc1 (stereo not drawn)	PLCg1 inh 9.7 | PLCg1 ctr inactive | PLCb3 confirm inactive
Nc1[nH]c(C(=O)c2ccccc2)c(-c2cccnc2)c1C(=O)NCCc1c[nH]c2ccccc12	none (no result: DAGLB inh)
COc1ccc(C(=O)NCC(=O)OCCCOC(=O)CNC(=O)c2ccc(OC)c(OC)c2)cc1OC	PLCg1 inh 12 | PLCg1 ctr inactive | PLCb3 confirm inactive
Cc1ccc(CNS(=O)(=O)c2ccc([N+](=O)[O-])cc2)cc1	PLCg1 inh 12 | PLCg1 ctr inactive | PLCb3 confirm inactive
Cc1cc(NC(=O)CCCC(=O)O)nc(C)n1	PLCg1 inh 10.5 | PLCg1 ctr inactive | PLCb3 confirm inactive
Cn1c(SCC(=O)NC2(C#N)CCCCC2)nnc1-c1cccnc1	PLCg1 inh 12 | PLCg1 ctr inactive | PLCb3 confirm inactive
CC(C)(C)OC(=O)NCc1ccccc1/C=C/S(=O)(=O)NC1CCCC1	none (no result: DAGLB inh)
O=C(C1CCCCC1)N1CCC(c2nc3c(nnn3Cc3ccccc3Cl)c(=O)[nH]2)CC1	none
COc1cc(NC(=O)c2sc3ncn(CC(=O)N4CCCCC4C)c(=O)c3c2C)cc(OC)c1OC (stereo not drawn)	none
CC(C)CCNC(=O)C(c1ccncc1)N(CC1CCCO1)C(=O)Cn1nnc(-c2ccc(F)cc2)n1 (stereo not drawn)	none
O=C(NNC(=O)c1cccc2ccccc12)c1ccc(Br)cc1	none
CCOc1cc(C)c(Cl)cc1S(=O)(=O)NC1CC(C)(C)NC(C)(C)C1	PLCg1 inh 10 | PLCg1 ctr inactive | PLCb3 confirm inactive
CS(=O)(=O)c1ccc(OC[C@@H](O)CN2CCC(C(O)(c3ccccc3)c3ccccc3)CC2)cc1	none (no result: DAGLB inh)
COC(=O)Cc1cn(-c2ncc(C(F)(F)F)cc2Cl)c2ccccc12	none
O=c1[nH]c(C2CCN(S(=O)(=O)c3ccccc3)CC2)nc2c1nnn2Cc1ccc2c(c1)OCCO2	PLCg1 inh 10.0 | PLCg1 ctr inactive | PLCb3 confirm inactive
O=C(CSc1nnc(-c2ccccc2)n1Cc1ccco1)Nc1ccc(OCc2ccccc2)cc1	PLCg1 inh 11 (no result: DAGLB inh) | PLCg1 ctr inactive | PLCb3 confirm inactive
CCSC1=C(C#N)C2(CCCCC2)C(C#N)C(=O)N1 (stereo not drawn)	PLCg1 inh 13 | PLCg1 ctr inactive | PLCb3 confirm inactive
C=CCN1C/C(=C/c2ccccc2)N2C(=O)CC(c3ccccc3)N=C12 (stereo not drawn)	none (no result: DAGLB inh)
CCC[C@H]1[C@@H](OC(=O)NCc2cccs2)CC[C@@]23CCCN2C(=O)CCC[C@@H]13	none (no result: DAGLB inh)
C[C@H]1CCC[C@]2(O[C@H](CCO)C[C@@H](O)[C@@H]2O)O1	none
COC(=O)[C@]12CCCCC=C1N(Cc1ccc(OC)cc1)C(=O)[C@@H]2CC(=O)NCC1CCCCC1	none (no result: DAGLB inh)
CC(C)c1onc(C(=O)N2CCOCC2)c1[N+](=O)[O-]	PLC-beta3 inh 13 | PLCg1 ctr inactive | PLCb3 confirm inactive
CCCCCCN1CCN(C2CN(Cc3cn(Cc4ccc(C)cc4)nn3)S(=O)(=O)C2)CC1 (stereo not drawn)	PLCg1 inh 15 (no result: DAGLB inh) | PLCg1 ctr inactive | PLCb3 confirm inactive
CCN1CCCCC(NC(=O)c2ccc(F)cc2)C1=O (stereo not drawn)	none (no result: DAGLB inh)
CC(C)n1ncc(C(N)=O)c1N	PLCg1 inh 9.8 | PLCg1 ctr inactive | PLCb3 confirm inactive
O=c1c2ccccc2ncn1-c1ccc(Cl)cc1Cl	none (no result: DAGLB inh)
Cc1cc(-c2nc(C)c(C(=O)NNS(=O)(=O)c3cccc(C(F)(F)F)c3)s2)no1	PLCg1 inh 10.5 (no result: DAGLB inh) | PLCg1 ctr inactive | PLCb3 confirm inactive
S=c1[nH]nc(-c2ccccc2)n1/N=C/C=C/c1ccco1	none
Cc1c(N=C2Nc3cccc4cccc2c34)c(=O)n(-c2ccccc2)n1C	none
CC(C)C12CN3CC(C(C)C)(CN(C1)C3c1ccc3c(c1)OCO3)C2=O (stereo not drawn)	PLC-beta3 inh 12.3 | PLCg1 ctr inactive | PLCb3 confirm inactive
C[C@H]1[C@@H](OC(=O)NCc2ccco2)CC[C@@]23CCCN2C(=O)CCC[C@@H]13	none (no result: DAGLB inh)
O=C(NNC(=S)NCc1ccco1)c1ccc(Cl)s1	none
CC(C)(C)c1ccc(/C=N/NC(=S)NC2CCCCC2)cc1	PLCg1 inh 11.2 | PLCg1 ctr inactive | PLCb3 confirm inactive
Cc1onc(-c2c(Cl)cccc2Cl)c1C(=O)ONC(=O)c1cc(C(F)(F)F)cc(C(F)(F)F)c1	PLCg1 inh 10.1 | PLCg1 ctr inactive | PLCb3 confirm inactive
O=C(O)CCCN1C(=O)C2C3CCC(O3)C2C1=O (stereo not drawn)	none
